Results filed as inconclusive are left out. A call without a number means that no potency is given here. The source made the active and inactive calls. Calls come from the whole dose curve; as a rule, active = well fitted curve in the direction sought with a large enough effect; inconclusive = small, poorly fitted or top-dose-only effect, or another doubt; inactive = no such curve, though single readings can be large; an effect the other way counts as inactive or inconclusive.
Columns and labels:
[1] = target: Aldehyde dehydrogenase, mitochondrial (Homo sapiens) (UniProt P05091); experiment: qHTS for Inhibitors of the Aldehyde Dehydrogenase Family (ALDH2) Primary screen (AID 2061308); settings: ALDH2 enzyme inhibition qHTS, 1536-well; series mostly up to 56 µM; note: nearly all actives have a fitted effect of over 55% in size
[2] = target: Retinaldehyde dehydrogenase 3 (Homo sapiens) (UniProt P47895); experiment: qHTS for Inhibitors of the Aldehyde Dehydrogenase Family (ALDH1A3) Primary screen (AID 2061315); settings: ALDH inhibition qHTS; series mostly up to 56 µM

Compound: Cc1ccc(S(=O)(=O)Nc2cnccc2C(=O)Nc2ccc(-c3nn[nH]n3)cc2)cc1
- Potency [1]: inactive
- Potency [2]: inactive

Compound: O=C(CN1C(=O)N/C(=C\c2cn(-c3cccc(C(=O)O)c3)cn2)C1=O)Nc1ccc(Cl)cc1
- Potency [1]: inactive
- Potency [2]: inactive

Compound: O=C(COC(=O)CNC(=O)c1ccccc1Cl)Nc1ccccc1Cl
- Potency [1]: inactive
- Potency [2]: inactive

Compound: O=C(Nc1ncc(Cc2ccc(C(F)(F)F)cc2)s1)c1cnc(-c2ccccc2)[nH]1
- Potency [1]: inactive
- Potency [2]: inactive

Compound: COc1cccc(C2c3c(ncn(-c4ccc(C(C)(C)C)cc4)c3=N)Oc3ccc4ccccc4c32)c1 (centres undefined)
- Potency [1]: inactive
- Potency [2]: inactive

Compound: CN(C)CCOC(C)(c1ccccc1)c1ccc(Cl)cc1 (centres undefined)
- Potency [1]: inactive
- Potency [2]: inactive

Compound: Oc1ccc(CNc2ccc3ccccc3n2)c2cccnc12
- Potency [1]: inactive
- Potency [2]: inactive

Compound: Cc1cc(C)nc(NC(=S)N2CCN(c3ccc(Cl)cc3F)CC2)c1
- Potency [1]: inactive
- Potency [2]: inactive

Compound: O=C1c2ccccc2C(=O)N1c1cccc2ncccc12
- Potency [1]: inactive
- Potency [2]: inactive

Compound: CC(C)C1=CC2=CCC3[C@](C)(CCC[C@@]3(C)C(=O)O)C2CC1O (some centres undefined)
- Potency [1]: inactive
- Potency [2]: inactive

Compound: COc1ccc(C2Nc3ccccc3C(=O)N2Cc2ccco2)cc1COc1c(C)cc(NC(C)=O)cc1C (centres undefined)
- Potency [1]: inactive
- Potency [2]: inactive

Compound: Cc1ccc(-c2ccc(=O)n(CC(=O)N(C3CCCCC3)C3CC3)n2)cc1
- Potency [1]: inactive
- Potency [2]: inactive

Compound: Cc1nc(CNc2ncnc3ccc(-c4sc(C)nc4C)cc23)cs1
- Potency [1]: inactive
- Potency [2]: inactive

Compound: Cc1cc(C)n2ncc(C(=O)Nc3ccc(S(C)(=O)=O)cc3)c2n1
- Potency [1]: inactive
- Potency [2]: inactive

Compound: O=C(OCC#CCSc1nnc(-c2ccccc2)o1)c1ccc(F)cc1
- Potency [1]: inactive
- Potency [2]: inactive

Compound: Cc1cc(C)nc(NC(=S)N2CCN(c3ccc(Cl)cc3[N+](=O)[O-])CC2)c1
- Potency [1]: inactive
- Potency [2]: inactive

Compound: COc1ccc(C(=O)OCC#CCSc2nnc(-c3cccc4ccccc34)o2)cc1
- Potency [1]: inactive
- Potency [2]: inactive

Compound: CC(=O)c1ccc(N2CCN(S(=O)(=O)c3ccc4c(c3)oc(=O)n4C)CC2)cc1
- Potency [1]: inactive
- Potency [2]: inactive

Compound: C=C1C(=O)O[C@@H]2C[C@]3(C)[C@@H](CCC(C)O)[C@@H]3C[C@H]12 (some centres undefined)
- Potency [1]: inactive
- Potency [2]: inactive

Compound: NCCCC(=O)Nc1ccc(Cl)cc1C(=O)c1ccc[nH]1
- Potency [1]: inactive
- Potency [2]: inactive

Compound: COc1cc(Nc2nc(-c3ccncc3)nc3ccccc23)ccc1F
- Potency [1]: inactive
- Potency [2]: inactive

Compound: Cc1ccc(-c2ccc(=O)n(CC(=O)NCc3ncc[nH]3)n2)cc1
- Potency [1]: inactive
- Potency [2]: inactive

Compound: Cc1ccc(NS(=O)(=O)c2cccc(C(=O)O)c2)cc1C
- Potency [1]: inactive
- Potency [2]: inactive

Compound: COc1ccc(C2=Nn3c(nnc3-c3ccccc3Cl)SC2)cc1O[C@H]1CCOC1
- Potency [1]: inactive
- Potency [2]: inactive

Compound: Cn1nnnc1Sc1ncnc2scc(-c3ccc[nH]3)c12
- Potency [1]: inactive
- Potency [2]: inactive

Compound: COc1ccc(C2Nc3ccccc3C(=O)N2Cc2ccccn2)cc1COc1c(C)cccc1C (centres undefined)
- Potency [1]: inactive
- Potency [2]: inactive

Compound: CN(C)CC1CCN(C2CCN(C(=O)c3cccc(-c4cc(O)c5ncccc5c4)c3)CC2)CC1
- Potency [1]: inactive
- Potency [2]: inactive

— PubChem BioAssay (NCATS)
